Measured values published in PMC7862700, “An all-to-all approach to the identification of sequence-specific readers for epigenetic DNA modifications on cytosine”.

Legend:
Test in all cases: DAPPL (digital affinity profiling via proximity ligation, sequencing); 10 mM Tris-HCl pH 7.5, 50 mM NaCl, 1 mM DTT, 4% glycerol, room temperature, 30 min; GST-TFs on glutathione beads, 16-mer random dsDNA library, 0.1% formaldehyde crosslink after washing; high values mean tight binding
Conditions in all cases: protein: recombinant; tags: N-terminal GST; dsDNA, one strand shown
ERF = target: T1, ERF (Homo sapiens, UniProt P50548 1-548)
T1 sequence: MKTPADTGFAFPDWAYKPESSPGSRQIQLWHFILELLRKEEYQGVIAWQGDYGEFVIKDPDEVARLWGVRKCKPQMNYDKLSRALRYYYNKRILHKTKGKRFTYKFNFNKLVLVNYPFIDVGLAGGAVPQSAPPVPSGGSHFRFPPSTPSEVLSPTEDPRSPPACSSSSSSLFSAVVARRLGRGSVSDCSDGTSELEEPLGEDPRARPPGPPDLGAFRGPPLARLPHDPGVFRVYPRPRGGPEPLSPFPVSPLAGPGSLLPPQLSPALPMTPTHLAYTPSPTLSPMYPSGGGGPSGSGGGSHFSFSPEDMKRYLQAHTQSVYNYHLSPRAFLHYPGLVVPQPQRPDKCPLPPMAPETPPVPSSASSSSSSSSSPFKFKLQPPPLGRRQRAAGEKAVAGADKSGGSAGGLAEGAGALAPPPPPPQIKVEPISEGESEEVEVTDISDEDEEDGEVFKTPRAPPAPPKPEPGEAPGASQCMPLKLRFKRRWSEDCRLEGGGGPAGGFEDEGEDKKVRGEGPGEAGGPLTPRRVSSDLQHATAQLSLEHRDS
Summary of the method: (§1)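 Pools of DNA-barcoded human transcription factors, expressed in yeast as GST fusions on glutathione beads and combined with a tag-only sample, were incubated with 200 nmole of a 16-mer random double-stranded DNA library. Incubation took 30 min at room temperature in Tris/NaCl/DTT/glycerol buffer and was followed by washing, 0.1% formaldehyde crosslinking, proximity ligation (BsaI/T4 ligase, 1 h, 37 °C), PCR amplification and sequencing on an Illumina NextSeq500. Binding signal is the ratio of a hexamer's read frequency for a factor to its frequency for the tag-only sample.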

ETV3L = target: T2, ETV3L (Homo sapiens, UniProt Q6ZN32 1-361)
T2 sequence: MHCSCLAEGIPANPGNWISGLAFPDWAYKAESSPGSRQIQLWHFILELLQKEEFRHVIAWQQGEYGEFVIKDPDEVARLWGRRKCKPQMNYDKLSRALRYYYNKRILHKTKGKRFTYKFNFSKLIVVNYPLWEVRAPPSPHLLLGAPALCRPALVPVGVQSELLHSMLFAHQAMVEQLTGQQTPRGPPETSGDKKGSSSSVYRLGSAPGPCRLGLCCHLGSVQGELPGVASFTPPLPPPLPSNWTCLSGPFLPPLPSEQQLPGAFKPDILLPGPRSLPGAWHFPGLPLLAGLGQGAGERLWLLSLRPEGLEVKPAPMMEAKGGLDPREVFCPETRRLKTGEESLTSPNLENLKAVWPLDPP
Summary of the method: as §1

ETS2 = target: T3, ETS2 (Homo sapiens, UniProt P15036 1-469)
T3 sequence: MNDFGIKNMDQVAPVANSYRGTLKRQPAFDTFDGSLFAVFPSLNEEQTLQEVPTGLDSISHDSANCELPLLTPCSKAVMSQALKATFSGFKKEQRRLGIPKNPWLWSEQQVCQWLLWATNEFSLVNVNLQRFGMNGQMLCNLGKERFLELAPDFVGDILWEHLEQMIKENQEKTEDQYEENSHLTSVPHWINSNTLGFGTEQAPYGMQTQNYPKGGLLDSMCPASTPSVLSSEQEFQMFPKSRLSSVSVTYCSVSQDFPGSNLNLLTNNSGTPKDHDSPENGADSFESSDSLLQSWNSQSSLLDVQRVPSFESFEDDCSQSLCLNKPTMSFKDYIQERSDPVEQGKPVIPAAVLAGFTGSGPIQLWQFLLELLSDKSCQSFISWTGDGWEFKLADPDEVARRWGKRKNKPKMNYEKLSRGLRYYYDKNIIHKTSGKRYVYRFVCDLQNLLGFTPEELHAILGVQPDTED
Summary of the method: as §1

SPDEF = target: T4, SPDEF (Homo sapiens, UniProt O95238 1-335)
T4 sequence: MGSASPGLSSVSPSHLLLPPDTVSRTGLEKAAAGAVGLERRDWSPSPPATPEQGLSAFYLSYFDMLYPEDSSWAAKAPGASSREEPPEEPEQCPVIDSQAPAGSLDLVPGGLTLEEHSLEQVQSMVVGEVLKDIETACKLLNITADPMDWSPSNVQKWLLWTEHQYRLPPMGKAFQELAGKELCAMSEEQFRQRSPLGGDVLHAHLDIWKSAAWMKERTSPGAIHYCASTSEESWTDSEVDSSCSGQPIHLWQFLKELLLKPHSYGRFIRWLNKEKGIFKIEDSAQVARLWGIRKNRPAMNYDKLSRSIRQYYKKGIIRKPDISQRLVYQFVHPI
Summary of the method: as §1

ETV7 = target: T5, ETV7 (Homo sapiens, UniProt Q9Y603 1-341)
T5 sequence: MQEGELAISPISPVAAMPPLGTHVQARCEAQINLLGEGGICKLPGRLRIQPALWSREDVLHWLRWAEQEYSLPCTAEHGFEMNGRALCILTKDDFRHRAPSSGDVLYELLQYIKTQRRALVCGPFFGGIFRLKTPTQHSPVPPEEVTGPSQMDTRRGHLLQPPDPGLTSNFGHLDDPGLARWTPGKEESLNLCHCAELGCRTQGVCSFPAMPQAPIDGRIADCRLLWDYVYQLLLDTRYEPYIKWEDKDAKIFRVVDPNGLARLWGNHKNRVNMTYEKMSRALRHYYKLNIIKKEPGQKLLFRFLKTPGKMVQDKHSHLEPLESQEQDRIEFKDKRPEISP
Summary of the method: as §1

ELF5 = target: T6, ELF5 (Homo sapiens, UniProt Q9UKW6-2 1-255)
T6 sequence: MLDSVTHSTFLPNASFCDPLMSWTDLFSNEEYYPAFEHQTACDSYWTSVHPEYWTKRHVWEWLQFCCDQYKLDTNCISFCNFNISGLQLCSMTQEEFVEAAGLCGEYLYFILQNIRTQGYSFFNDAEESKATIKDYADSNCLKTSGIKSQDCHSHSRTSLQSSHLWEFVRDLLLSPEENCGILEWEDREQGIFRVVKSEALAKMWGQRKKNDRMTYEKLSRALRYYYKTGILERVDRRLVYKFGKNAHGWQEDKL
Summary of the method: as §1

ETV3 = target: T7, ETV3 (Homo sapiens, UniProt P41162-2 1-143)
T7 sequence: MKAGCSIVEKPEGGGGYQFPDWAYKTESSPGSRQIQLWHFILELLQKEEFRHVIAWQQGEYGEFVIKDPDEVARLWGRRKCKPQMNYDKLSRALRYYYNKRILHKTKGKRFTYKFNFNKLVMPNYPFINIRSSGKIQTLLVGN
Summary of the method: as §1

ETV6 = ETV6 (Homo sapiens, UniProt P41212 1-452)
Chain of ETV6 (P41212 whole entry): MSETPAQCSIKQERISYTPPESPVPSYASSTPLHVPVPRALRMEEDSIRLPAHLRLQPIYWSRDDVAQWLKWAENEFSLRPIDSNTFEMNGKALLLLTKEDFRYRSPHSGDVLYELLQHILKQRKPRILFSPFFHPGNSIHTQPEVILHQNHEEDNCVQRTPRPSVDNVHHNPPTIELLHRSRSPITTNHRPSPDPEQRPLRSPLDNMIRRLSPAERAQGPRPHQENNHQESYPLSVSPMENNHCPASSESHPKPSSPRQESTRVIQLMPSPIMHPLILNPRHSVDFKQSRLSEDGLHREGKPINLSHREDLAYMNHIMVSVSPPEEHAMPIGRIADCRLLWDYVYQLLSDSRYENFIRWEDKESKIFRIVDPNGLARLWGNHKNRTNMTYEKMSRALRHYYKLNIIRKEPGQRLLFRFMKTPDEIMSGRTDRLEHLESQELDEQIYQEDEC
Summary of the method: as §1

| Sequence | binding signal (ERF) | binding signal (ETV3L) | binding signal (ETS2) | binding signal (SPDEF) | binding signal (ETV7) | binding signal (ELF5) | binding signal (ETV3) | binding signal (ETV6) |
| --- | --- | --- | --- | --- | --- | --- | --- | --- |
| TCTAAG | 1.25 fold enrichment (6-mer frequency, TF over GST control) | 1.17 fold enrichment (6-mer frequency, TF over GST control) | 1.23 fold enrichment (6-mer frequency, TF over GST control) | 1.1 fold enrichment (6-mer frequency, TF over GST control) | 1.29 fold enrichment (6-mer frequency, TF over GST control) | 1.23 fold enrichment (6-mer frequency, TF over GST control) | 1.24 fold enrichment (6-mer frequency, TF over GST control) | 1.17 fold enrichment (6-mer frequency, TF over GST control) |
| ATTGTT | 1.65 fold enrichment (6-mer frequency, TF over GST control) | 1.55 fold enrichment (6-mer frequency, TF over GST control) | 1.47 fold enrichment (6-mer frequency, TF over GST control) | 1.46 fold enrichment (6-mer frequency, TF over GST control) | 1.47 fold enrichment (6-mer frequency, TF over GST control) | 1.36 fold enrichment (6-mer frequency, TF over GST control) | 1.56 fold enrichment (6-mer frequency, TF over GST control) | 1.51 fold enrichment (6-mer frequency, TF over GST control) |
| TTAACG | 1.15 fold enrichment (6-mer frequency, TF over GST control) | 1.17 fold enrichment (6-mer frequency, TF over GST control) | 1.23 fold enrichment (6-mer frequency, TF over GST control) | 1.23 fold enrichment (6-mer frequency, TF over GST control) | 1.13 fold enrichment (6-mer frequency, TF over GST control) | 1.14 fold enrichment (6-mer frequency, TF over GST control) | 1.16 fold enrichment (6-mer frequency, TF over GST control) | 1.17 fold enrichment (6-mer frequency, TF over GST control) |
| CGAACC | 1.12 fold enrichment (6-mer frequency, TF over GST control) | 1.15 fold enrichment (6-mer frequency, TF over GST control) | 1.14 fold enrichment (6-mer frequency, TF over GST control) | 1.23 fold enrichment (6-mer frequency, TF over GST control) | 1.11 fold enrichment (6-mer frequency, TF over GST control) | 1.09 fold enrichment (6-mer frequency, TF over GST control) | 1.07 fold enrichment (6-mer frequency, TF over GST control) | 1.1 fold enrichment (6-mer frequency, TF over GST control) |
| CCTTTA | 1.34 fold enrichment (6-mer frequency, TF over GST control) | 1.38 fold enrichment (6-mer frequency, TF over GST control) | 1.32 fold enrichment (6-mer frequency, TF over GST control) | 1.38 fold enrichment (6-mer frequency, TF over GST control) | 1.23 fold enrichment (6-mer frequency, TF over GST control) | 1.41 fold enrichment (6-mer frequency, TF over GST control) | 1.33 fold enrichment (6-mer frequency, TF over GST control) | 1.41 fold enrichment (6-mer frequency, TF over GST control) |
| TCTTCC | 2.26 fold enrichment (6-mer frequency, TF over GST control) | 2.66 fold enrichment (6-mer frequency, TF over GST control) | 2.8 fold enrichment (6-mer frequency, TF over GST control) | 2.45 fold enrichment (6-mer frequency, TF over GST control) | 2.35 fold enrichment (6-mer frequency, TF over GST control) | 4.14 fold enrichment (6-mer frequency, TF over GST control) | 2.74 fold enrichment (6-mer frequency, TF over GST control) | 2.8 fold enrichment (6-mer frequency, TF over GST control) |
| ACCTTA | 1.29 fold enrichment (6-mer frequency, TF over GST control) | 1.19 fold enrichment (6-mer frequency, TF over GST control) | 1.16 fold enrichment (6-mer frequency, TF over GST control) | 1.3 fold enrichment (6-mer frequency, TF over GST control) | 1.21 fold enrichment (6-mer frequency, TF over GST control) | 1.26 fold enrichment (6-mer frequency, TF over GST control) | 1.17 fold enrichment (6-mer frequency, TF over GST control) | 1.21 fold enrichment (6-mer frequency, TF over GST control) |
| ATTCCG | 1.58 fold enrichment (6-mer frequency, TF over GST control) | 1.74 fold enrichment (6-mer frequency, TF over GST control) | 1.78 fold enrichment (6-mer frequency, TF over GST control) | 1.85 fold enrichment (6-mer frequency, TF over GST control) | 1.62 fold enrichment (6-mer frequency, TF over GST control) | 2.17 fold enrichment (6-mer frequency, TF over GST control) | 1.89 fold enrichment (6-mer frequency, TF over GST control) | 1.78 fold enrichment (6-mer frequency, TF over GST control) |
